From PubChem
JMJD2E inh – blocks human JMJD2E demethylase activity; 1.6% of 230,000 active; Potency, µM (doses to about 57.1 µM), for the others: at the highest dose activity change, negative = inhibition, most hits filed as inhibitors; B2RXH2; JMJD2E catalytic domain, FDH-coupled NADH fluorescence (FDH is formaldehyde dehydrogenase);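 note: potency is the fitted concentration of half-maximal effect; 0% = wells with enzyme and -100% = buffer wells without enzyme; nearly all actives have a fitted effect of over 50% in size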
Target sequence (B2RXH2 1-337 limits assumed): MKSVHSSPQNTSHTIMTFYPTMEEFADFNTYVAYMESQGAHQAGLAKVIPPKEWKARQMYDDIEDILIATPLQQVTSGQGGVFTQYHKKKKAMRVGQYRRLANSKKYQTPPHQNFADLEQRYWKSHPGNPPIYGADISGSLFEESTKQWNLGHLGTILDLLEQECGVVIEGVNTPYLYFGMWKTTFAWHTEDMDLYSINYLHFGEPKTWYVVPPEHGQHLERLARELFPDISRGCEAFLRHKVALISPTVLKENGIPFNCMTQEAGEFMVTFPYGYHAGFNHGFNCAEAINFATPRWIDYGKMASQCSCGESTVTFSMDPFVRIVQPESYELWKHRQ
Coupling enz – inhibits coupling enzyme system, counter-screen for aldolase hits; coupling enzyme system counterscreen, AmpLite Red fluorescence; activity change, negative = inhibition, % at 58.2 µM, hits read low; 0.67% of 290,000 active; AID 2472; in the data active = activity change below about -30%; note: % is set by controls: 0 for no effect and ±100 for the full control effect
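Counterscreen of the coupled detection system alone, without aldolase: glyceraldehyde-3-phosphate coupling enzymes plus AmpLite Red readout. Compounds at 57.5 uM final, 10 min RT preincubation, 20 min RT reaction, fluorescence 525/598 nm.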
GoLoco inh red – blocks human Gai1 binding to RGS12 GoLoco peptide, red readout; Gai1:RGS12 GoLoco peptide FP, rhodamine, 10 min; Potency, µM (top dose mostly 61.6 µM), for inactives: at the top dose activity, negative = inhibition, hits mostly inhibitors; 0.44% of 230,000 active; AID 880; active = well fitted inhibition curve with a large enough effect, not every such curve was filed as active; inactive = no such curve, though single readings can be large or run the other way; note: potency is the fitted concentration of half-maximal effect; % is set by controls: 0 for no effect and ±100 for the full control effect; nearly all actives have a fitted effect of over 30% in size
Target sequence (P63096 whole entry, looked up): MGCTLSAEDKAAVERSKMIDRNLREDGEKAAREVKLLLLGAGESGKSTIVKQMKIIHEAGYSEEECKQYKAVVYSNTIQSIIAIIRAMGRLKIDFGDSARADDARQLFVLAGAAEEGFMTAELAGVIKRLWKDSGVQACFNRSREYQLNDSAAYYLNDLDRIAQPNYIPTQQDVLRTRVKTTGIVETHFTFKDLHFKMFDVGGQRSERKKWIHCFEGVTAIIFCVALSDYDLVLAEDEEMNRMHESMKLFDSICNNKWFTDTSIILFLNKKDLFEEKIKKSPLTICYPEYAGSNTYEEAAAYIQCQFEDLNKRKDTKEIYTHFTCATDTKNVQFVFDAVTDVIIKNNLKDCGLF
HTT aggregate – reduces HttQ103-GFP aggregates in PC12 cells | PC12 HttQ103-GFP aggregates, Acumen cytometry, 40 h | Potency, µM (doses to about 46.1 µM), for inactives: top-dose activity change, negative = inhibition, most hits filed as inhibitors | 1.1% of 220,000 active; note: potency is the fitted concentration of half-maximal effect; % is set by controls: 0 for no effect and ±100 for the full control effect; nearly all actives have a fitted effect of over 60% in size
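Ecdysone-promoter PC12 model expressing HTT exon 1 Q103 fused to GFP, induced by tebufenozide at 100 nM final. Compounds titrated; aggregates sized 1–25 µm scored on a 488 nm laser cytometer.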
VDR inh – blocks the human vitamin D receptor; VDR-SRC2-3 peptide fluorescence polarization, 2 h; Potency, µM, inactives show max response, negative = inhibition, actives largely listed as inhibitors; 0.93% of 400,000 active; AID 504847; note: potency is the fitted concentration of half-maximal effect; % is set by controls: 0 for no effect and ±100 for the full control effect
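Two reagent solutions held at 4 deg C in the dark were dispensed, compounds pinned at 23 nl, and the mixture incubated 2 h at room temperature. Read-out: fluorescence polarization of VDR–SRC2-3 peptide binding.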
HTT ATP protect – Huntington cell model cytoprotection by ATP luminescence. PC12 HTT-Q103 induced, cytoprotection, ATP luminescence, 40 h. Potency, µM (top dose mostly 56.4 µM), inactives show cytoprotection (ATP increase), actives largely listed as activators. 0.14% of 230,000 active; note: potency is the fitted concentration of half-maximal effect; % of control where 0% means no effect; nearly all actives have a fitted effect of over 45% in size
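Rat PC12, Q103 Htt exon1-GFP fusion, ecdysone promoter; tebufenozide inducer 100 nM final; compound titration; qHTS, 1500 cells/well; ATPlite luminescent read.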
VDR inh confirm – confirmation of human vitamin D receptor inhibitors; shares compounds with VDR inh; Potency, µM, hits mostly inhibitors; VDR-coactivator inhibition assay, qHTS confirmation; 89% of 840 active; note: potency is the fitted concentration of half-maximal effect
VDR FP – VDR (human) coactivator binding inhibition, fluorescein polarization; AID 602200; shares compounds with VDR inh; VDR-coactivator binding, fluorescein fluorescence polarization; Potency, µM (titrated, usually from 57.1 µM), without a hit: at the top dose activity change, negative = inhibition, hits mostly inhibitors; 48% of 840 active; note: potency is the fitted concentration of half-maximal effect
VDR bla – confirmation of human vitamin D receptor inhibitors in reporter cells | shares compounds with VDR inh | VDR beta-lactamase reporter cells, FRET ratio; cells co-treated with VDR agonist LG190178 | Potency, µM (doses to about 46.1 µM), for the others: at the highest dose activity change, negative = inhibition, actives largely listed as inhibitors | 23% of 840 active | AID 602202; note: potency is the fitted concentration of half-maximal effect; % is set by controls: 0 for no effect and ±100 for the full control effect
VDR cytotox – cytotoxic in counter-screen for VDR inhibitors; shares compounds with VDR inh; cytotoxicity counter-screen, cell viability, qHTS; Potency, µM (top dose mostly 48.3 µM), without a hit: at the top dose activity change, negative = cytotoxicity, most hits filed as cytotoxic; 18% of 840 active; AID 602204;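 note: potency is the fitted concentration of half-maximal effect; plate controls were DMSO for no effect and high-concentration cycloheximide for full effect; nearly all actives have a fitted effect of over 75% in size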
* marks the source's active call; other numbers are inactive results; [ ] = another dose, or the depositor's remark. Rows were chosen to be rich in hits. Some 2.3% of all compounds tested hit in one or more screens of this group. Unless noted, calls come from the whole dose curve; as a rule, active = well fitted curve in the direction sought with a large enough effect; inconclusive = small, poorly fitted or top-dose-only effect, or another doubt; inactive = no such curve, though single readings can be large; an effect the other way counts as inactive or inconclusive.

O=C(CCS(=O)(=O)c1nc(-c2cccs2)cc(C(F)(F)F)n1)Nc1cc(Br)ccc1O was read as VDR inh 11µM*, VDR inh confirm 3.2*, VDR FP 3.5µM*, VDR bla -1% and VDR cytotox inconclusive.
`COc1ccc(/C=C2/SC(=S)N(CCC(=O)O)C2=O)cc1` gave JMJD2E inh 1%, Coupling enz 17, GoLoco inh red 2%, HTT aggregate -7%, VDR inh -9% and HTT ATP protect -15%.
For C=CCn1c(O)c(C2=c3ccccc3=NC2=O)c2ccccc21 the results were Coupling enz 1, VDR inh 20µM*, VDR inh confirm 17*, VDR FP inconclusive, VDR bla inconclusive and VDR cytotox inconclusive.
`Cc1ccc(NN2C(=O)C=C(c3ccccc3)C2=O)cc1` gave JMJD2E inh 6%, Coupling enz 3, GoLoco inh red -8%, HTT aggregate inconclusive, VDR inh 25µM*, HTT ATP protect -24%[10 µM], VDR inh confirm 8.4*, VDR FP inconclusive, VDR bla inconclusive and VDR cytotox -2%.
`COc1cc(/C=C2/C(=O)ON=C2C)cc(Cl)c1O` gave Coupling enz -6, VDR inh 89µM*, VDR inh confirm 27*, VDR FP 222%, VDR bla 21% and VDR cytotox 4%.
For CC(C)(C)c1ccc(C(=O)CC(Sc2ccc(Cl)cc2)C(=O)O)cc1 (stereo unspecified) the results were JMJD2E inh 2%, Coupling enz 22, GoLoco inh red 5%, HTT aggregate -27%, VDR inh 10µM*, VDR inh confirm 11*, VDR FP 3.2µM*, VDR bla -29% and VDR cytotox inconclusive.
For CCCN1C(=O)C2(c3ccccc31)c1c(oc3ccccc3c1=O)C(=O)N2CCO (stereo unspecified) the results were VDR inh 15%.
For CCN(CC)c1ccc(NC(=O)c2ccccc2Br)cc1S(=O)(=O)Nc1ccccc1OC the results were JMJD2E inh -24%, Coupling enz 1, GoLoco inh red -10%, HTT aggregate 28%, VDR inh 22µM*, HTT ATP protect 32%[10 µM], VDR inh confirm 3*, VDR FP 2.8µM*, VDR bla 22% and VDR cytotox 23%.
`Cc1ccccc1OCCOc1ccccc1C=C(C#N)C#N` gave JMJD2E inh inconclusive, Coupling enz 1, GoLoco inh red -1%, HTT aggregate 3% and HTT ATP protect -8%[10 µM].
Screening CCOc1ccc(/C=C/C(=O)Nc2sc3c(c2C(=O)OC)C(C(=O)OC)CC3)cc1 (stereo unspecified) returned VDR inh 22µM*, VDR inh confirm inconclusive, VDR FP 3.5µM*, VDR bla 13µM* and VDR cytotox inconclusive.
CCOC(=O)c1c(NC(C)=O)no[n+]1[O-] was read as JMJD2E inh 0%, Coupling enz -4, GoLoco inh red -2%, HTT aggregate 6%, VDR inh 19% and HTT ATP protect 5%[10 µM].
`COc1cccc(/C=C2\C(=O)N(c3cccc(C)c3)C(=O)c3ccccc32)c1` gave JMJD2E inh 4%, Coupling enz -29, GoLoco inh red 5%, HTT aggregate 3%, VDR inh inconclusive, HTT ATP protect 3%[10 µM], VDR inh confirm 7.9*, VDR FP 3.2µM*, VDR bla -12% and VDR cytotox 7%.
CCCOc1ccc(/C=C2/C(=O)ON=C2C)cc1Cl was read as Coupling enz -2, VDR inh 18µM*, VDR inh confirm 7.5*, VDR FP inconclusive, VDR bla -12% and VDR cytotox -37%.
For O=C(CC1C(=O)OCCN1Cc1ccccc1)Nc1cccc(Cl)c1 (stereo unspecified) the results were VDR inh 1%.
For COc1ccc(-c2nn(C)c3sc(C(=O)N4CCN(c5cccc(C)c5C)CC4)cc23)cc1OC the results were VDR inh -20%.
COc1cc(/C=C2/C(=O)c3cccc([N+](=O)[O-])c3C2=O)c(Br)cc1O was read as JMJD2E inh -25%, Coupling enz -9, GoLoco inh red 20%, HTT aggregate -3%, VDR inh 20µM*, VDR inh confirm 7.5*, VDR FP 3.2µM*, VDR bla inconclusive and VDR cytotox inconclusive.
For COc1ccc(-c2cnnc(CCCn3ccnc3-c3ccccc3)n2)cc1 the results were Coupling enz 1 and HTT ATP protect -14%[10 µM].
`CCCCCOc1ccc(C(=O)CCN2CCOCC2)cc1` gave Coupling enz 2 and VDR inh inconclusive.
`CCN(CC)C(=O)CN1C(=O)C2(OCC(C)(C)CO2)c2ccccc21` gave VDR inh -24%.
`CC(C)(C)c1cc(=O)n(-c2ccccc2)[nH]1` gave JMJD2E inh 0%, Coupling enz -3, GoLoco inh red -16%, HTT aggregate 0%, VDR inh 10µM*, VDR inh confirm 8.9*, VDR FP 8.9µM*, VDR bla -1% and VDR cytotox 3%.
Screening COc1ccc(Cl)cc1C(Nc1cccnc1)c1ccc2cccnc2c1O (stereo unspecified) returned JMJD2E inh 14µM*, Coupling enz -6, GoLoco inh red -5%, HTT aggregate -17%[9.22 µM], VDR inh 20µM*, HTT ATP protect -40%[10 µM], VDR inh confirm 21*, VDR FP inconclusive, VDR bla -30% and VDR cytotox -19%.
